Whole data set: some 39,000 sequences, median “fluorescence intensity (a.u.)” near 4,300, cut for the highest 2% near 39,000. Only a selection was taken, and the highest values are over-represented in it overall.

For the assay, the target named is T1, OsSMF1 (Oryza sativa, UniProt Q6ZLB0 1-436).
T1 sequence: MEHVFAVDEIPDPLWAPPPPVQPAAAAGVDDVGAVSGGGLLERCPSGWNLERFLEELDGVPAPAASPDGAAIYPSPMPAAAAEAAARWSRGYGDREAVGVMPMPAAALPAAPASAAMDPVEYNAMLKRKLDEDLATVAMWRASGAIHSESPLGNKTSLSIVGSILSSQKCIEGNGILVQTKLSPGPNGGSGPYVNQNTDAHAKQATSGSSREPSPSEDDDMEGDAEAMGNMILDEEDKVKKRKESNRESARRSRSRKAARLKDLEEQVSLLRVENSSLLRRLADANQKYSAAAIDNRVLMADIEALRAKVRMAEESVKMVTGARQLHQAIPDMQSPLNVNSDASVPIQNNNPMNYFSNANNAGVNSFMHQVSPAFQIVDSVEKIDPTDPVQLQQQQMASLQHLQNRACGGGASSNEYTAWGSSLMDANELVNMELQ
The assay can be described thus: protein-binding microarray (RPBM); PBS, 2% BSA, 51.3 ng/ul salmon testes DNA, 50 uM zinc acetate, 200 nM TF, 25 C, 1 h; high values mean tight binding. The note with it: protein: recombinant; tags: N-terminal polyhistidine and DsRed monomer fusion (pET32a); chain copies: 2; label: CyDye5-dUTP incorporated in the synthesized complementary strand; 3' TTTTT single-stranded linker to array surface; dsDNA, one strand shown. The essentials: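 Per-feature fluorescence intensity (arbitrary units), read on an Axon 4000B scanner, is the binding signal. Transcription factors carrying an N-terminal polyhistidine tag and DsRed fusion were expressed in E. coli BL21-CodonPlus and purified on Ni–NTA. A custom Agilent array, made double-stranded by primer extension with Cy5-dUTP and blocked with 2% BSA, was incubated with 200 nM protein in PBS, 2% BSA, salmon testes DNA and 50 µM zinc acetate at 25 °C for 1 h and then washed.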
Consider “GAGCGCGAGCTGCTCTCCTCTCCTCCCGCCCCGCGTCGCCCGGAGTCACCTAGTGCAG”, for which the binding signal is 11500 fluorescence intensity (a.u.).
Under “GGGTTCGATTCCCCGCACCTCCAATATAAAACGTTTTCTTCGGAGTCACCTAGTGCAG” stands 3420 fluorescence intensity (a.u.).
Under “ATCTACTGATTTACAACCTCCTTAATTAACAAGCACGGGTCGGAGTCACCTAGTGCAG” stands 24600 fluorescence intensity (a.u.).
Under “TGGGGCCCACATCCCGCACCACTCGGATTCGGATTTCCTCCGGAGTCACCTAGTGCAG” stands 52200 fluorescence intensity (a.u.); under “TTTAATGATCTTATAAATTGTAATGCTGATAGGTGGTTATCGGAGTCACCTAGTGCAG”, 3590 fluorescence intensity (a.u.); under “TTCGCTGACACGCCCCGTCCACTCTTGTCCACGCTGCGCCCGGAGTCACCTAGTGCAG”, 3380 fluorescence intensity (a.u.).
Regarding “ATTCACTTTCTTGATTACGTAGAAGCTTCAGTGTCTATTCCGGAGTCACCTAGTGCAG”, the binding signal was 3810 fluorescence intensity (a.u.).
The value for “CTCTTGACCAGCCGAGCGCACCGTCATCAGGCTACATCTCCGGAGTCACCTAGTGCAG” was 5290 fluorescence intensity (a.u.).
For the sequence “ATGGTTAGCATTAATCACTAATCACGTCATCATTAGTGCTCGGAGTCACCTAGTGCAG”, the binding signal was 4040 fluorescence intensity (a.u.).
The value for “CTTTGCCACGGCGGTCTCTCGTCCTCTTCCTCCTCTCCGCCGGAGTCACCTAGTGCAG” was 4190 fluorescence intensity (a.u.); that for “GTTGACCCGCAGTTCCCCTTTGTTTTCCACGTGTTTCTTCCGGAGTCACCTAGTGCAG” was 7790 fluorescence intensity (a.u.).
For the sequence “GACAGATGTGCTGAGTGCTGACGTGGTTAAACTAACCTCGCGGAGTCACCTAGTGCAG”, the binding signal is 16100 fluorescence intensity (a.u.).
Under “TGCTGACTATGATGCCACGTCAGCGAAACCACCCATATATCGGAGTCACCTAGTGCAG” stands 23000 fluorescence intensity (a.u.).
Under “GTCGTCTAGTAGTAGTAGCCTACCACCACCTCCCTCGGCGCGGAGTCACCTAGTGCAG” stands 3230 fluorescence intensity (a.u.); under “ATCAGCAACAATCAGGCTCCTGTGCGGTAAGTCCAACATTCGGAGTCACCTAGTGCAG”, 6700 fluorescence intensity (a.u.); under “GAGACCGTTCTGAATTTCTGAGACTGATACATATTTGATGCGGAGTCACCTAGTGCAG”, 40300 fluorescence intensity (a.u.).
Under “ACAAATAAATCCTTAAATACACTAACTATCGAATGCACGCCGGAGTCACCTAGTGCAG” stands 41300 fluorescence intensity (a.u.).
Consider “ATTTGGTATGACTTGGCTTCAAACCAAGATGGTCCGGAGTCGGAGTCACCTAGTGCAG”, for which the binding signal was 5390 fluorescence intensity (a.u.).
Consider “TTAGACACGTAGGTGCCATGTCAGCCAAAACCACCGAGGGCGGAGTCACCTAGTGCAG”, for which the binding signal was 17100 fluorescence intensity (a.u.).
The value for “AGATGATCTAGGCGTGCGTGCATGCATGCGTGGCCCGCCACGGAGTCACCTAGTGCAG” was 4340 fluorescence intensity (a.u.); that for “CCGGGAAGGGAGAGGGAGAGAGGAGTCGGGGCGAGAAGTGCGGAGTCACCTAGTGCAG” was 3500 fluorescence intensity (a.u.); that for “CATAGATTAATATGAAATATATAACTCCACAAATATGCAACGGAGTCACCTAGTGCAG” was 3500 fluorescence intensity (a.u.).
The value for “GTTGGGGCGCCTCTGGGGCTGTCCACGTCGGATAGCTACACGGAGTCACCTAGTGCAG” was 20700 fluorescence intensity (a.u.); that for “GATTGGTAGTATTTAGTTGTGTATAATGTATTATTAGGTTCGGAGTCACCTAGTGCAG” was 3720 fluorescence intensity (a.u.).
Under “CAGGGGCATTTCCGTAAACTCCCACGTGGCACAGATACGGCGGAGTCACCTAGTGCAG” stands 13200 fluorescence intensity (a.u.); under “GCGCCCTCCTCCTGCCACGTCGGTTCGCGTGCGCCACGGTCGGAGTCACCTAGTGCAG”, 19500 fluorescence intensity (a.u.).
With “CCGCACGCGCTCCCTTCACCCACCTCGATCGAGCTCCATGCGGAGTCACCTAGTGCAG”, the binding signal was 3570 fluorescence intensity (a.u.).
Under “CGAGGTTGCCCCTCCCCTCTCCTACGTGGTCGTGCCCCAACGGAGTCACCTAGTGCAG” stands 5410 fluorescence intensity (a.u.); under “CGAGATATAATTGCCATGTCATTGCCACGTCAATGTCACGCGGAGTCACCTAGTGCAG”, 49600 fluorescence intensity (a.u.); under “ACAATTTTAATGAAATCGTACATTATACTATATATGTTTTCGGAGTCACCTAGTGCAG”, 3150 fluorescence intensity (a.u.).
The value for “TGGGATGATCAAATGACTGCCACACTGTCATGTTCCTCTGCGGAGTCACCTAGTGCAG” was 3610 fluorescence intensity (a.u.); that for “ATTGATCACTCGGACGTCACCAAACGATCGATAAACTCGTCGGAGTCACCTAGTGCAG” was 5630 fluorescence intensity (a.u.); that for “CGAACCGATGGTTGTGATTGTACGTGTCTACCTGATACGTCGGAGTCACCTAGTGCAG” was 5940 fluorescence intensity (a.u.).
On to “ACTAAGCTGCCACGTGGATGCCACGTCAGCGAAAACCACCCGGAGTCACCTAGTGCAG”, for which the binding signal was 61800 fluorescence intensity (a.u.).
Regarding “CCACATCGGATGCCACGTCAGCCCTAGCCACATCAGCGCACGGAGTCACCTAGTGCAG”, the binding signal was 38500 fluorescence intensity (a.u.).
Regarding “TTCTATAGAAGCTTTCTCTCTTAAAACTCTACCAAAATTTCGGAGTCACCTAGTGCAG”, the binding signal is 24000 fluorescence intensity (a.u.).
As to “TAGTACCTTTACTTTTCAGTTTTCACCCCATGTGGCATACCGGAGTCACCTAGTGCAG”, the binding signal is 3620 fluorescence intensity (a.u.).
The value for “TTCACGCCCTGTAACATCGTGTGCATCCATCCCTCCACCGCGGAGTCACCTAGTGCAG” was 4190 fluorescence intensity (a.u.); that for “GCACCAGCGGTCCTCAAACTTGTAAGGGTGTGTCATCTAGCGGAGTCACCTAGTGCAG” was 3660 fluorescence intensity (a.u.).
The value for “GACCCCGGTTTTGTCCCACGTGGCGGCTGACTCAGCGTGGCGGAGTCACCTAGTGCAG” was 22500 fluorescence intensity (a.u.); that for “GCGTGCGCGTCGACGTCGTCACCGCCGTCCACGGCGTAGTCGGAGTCACCTAGTGCAG” was 5680 fluorescence intensity (a.u.).
Under “ATTGAAGCCTATTTATTGGTAATACGTAATCTAGATTTGACGGAGTCACCTAGTGCAG” stands 3700 fluorescence intensity (a.u.).

Source of the values: article PMC7819943, “Rice protein-binding microarrays: a tool to detect cis-acting elements near promoter regions in rice”.
